Results published in PubChem BioAssay (NCATS).

These molecules were tested against Glucocorticoid receptor (Homo sapiens) (UniProt P04150) (assay: GR-GFP Redistribution (AID 450)). Settings: U2OS GR-GFP nuclear translocation, laser cytometry, 2 h; series mostly up to 20.6 µM;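 active = compounds whose dose series gives a full or clear partial fitted curve of increased nuclear translocation; inconclusive = weak partial curve or effect only at the top dose; inactive = no dose-dependent translocation response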.
Potency is the fitted concentration of half-maximal effect.

Chain of Glucocorticoid receptor (Homo sapiens) (P04150 whole entry, looked up): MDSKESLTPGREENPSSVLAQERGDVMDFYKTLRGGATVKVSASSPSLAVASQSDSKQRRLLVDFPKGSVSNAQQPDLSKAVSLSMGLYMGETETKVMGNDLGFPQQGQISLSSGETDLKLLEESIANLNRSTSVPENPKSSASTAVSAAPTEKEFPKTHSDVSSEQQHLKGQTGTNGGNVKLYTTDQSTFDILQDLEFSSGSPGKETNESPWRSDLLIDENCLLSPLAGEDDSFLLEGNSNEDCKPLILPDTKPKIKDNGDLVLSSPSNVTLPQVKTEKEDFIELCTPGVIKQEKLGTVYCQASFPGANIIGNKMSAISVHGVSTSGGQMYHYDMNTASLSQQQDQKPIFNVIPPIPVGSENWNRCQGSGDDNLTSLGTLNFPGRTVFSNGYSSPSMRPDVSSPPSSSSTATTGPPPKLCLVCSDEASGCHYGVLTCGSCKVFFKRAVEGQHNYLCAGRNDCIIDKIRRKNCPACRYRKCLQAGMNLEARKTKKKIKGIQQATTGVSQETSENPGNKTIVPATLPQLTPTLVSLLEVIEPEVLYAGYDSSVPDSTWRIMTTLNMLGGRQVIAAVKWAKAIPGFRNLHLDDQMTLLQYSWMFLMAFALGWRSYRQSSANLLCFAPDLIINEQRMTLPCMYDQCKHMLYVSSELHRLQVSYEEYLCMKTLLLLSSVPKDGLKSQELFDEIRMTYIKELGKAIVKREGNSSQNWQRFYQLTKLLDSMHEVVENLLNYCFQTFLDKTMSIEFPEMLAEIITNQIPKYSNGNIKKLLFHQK

Potency, inactive:
COc1cc(C2C(C#N)=C(N)Oc3cc(C)n(CCc4ccccc4)c(=O)c32)cc2c1OCO2 (centres undefined) > 20.6 µM
Cc1cccc(N2CN=c3s/c(=C\c4ccncc4)c(=O)n3C2)c1 > 20.6 µM
CCOC(=O)CSc1nc(N)c2c3c(sc2n1)CCCC3 > 20.6 µM
CCOC(=O)c1c(-c2cccs2)csc1NC(=O)c1ccncc1 > 20.6 µM
Cc1sc(-n2c(C)cc(/C=N/n3cnnc3)c2C)c(C#N)c1C > 20.6 µM
COCCOC(=O)c1c(C)oc2ccc(OC(=O)COc3c(F)c(F)c(F)c(F)c3F)cc12 > 20.6 µM
CCC1(C)Cc2c(sc(NC(=O)CCC(=O)O)c2C#N)CO1 (centres undefined) > 20.6 µM
CCOc1ccc(S(=O)(=O)N(C)CCO)cc1-c1nc2c(C(C)(C)C)nn(C)c2c(=O)[nH]1 > 20.6 µM
COc1cccc(-c2nc(NCc3ccco3)c3ccccc3n2)c1O > 20.6 µM
CCNCc1cc2cc(C)ccc2[nH]c1=O > 20.6 µM
O=P(O)(c1ccccc1)c1ccccc1O > 20.6 µM
COc1ccc(OCC(O)Cn2c(Nc3cccc(C)c3)nc3c2c(=O)n(C)c(=O)n3C)cc1 (centres undefined) > 20.6 µM
Cc1nc2sc3c(c2c(=O)o1)CC(C)(C)OC3 > 20.6 µM
CC(C)Cc1nc(N2CCN(C(=O)C(C)C)CC2)c(C#N)c2c1CCC2 > 20.6 µM
CCN1CCc2c(C#N)c(N3CCCCC3)nc(N3CCOCC3)c2C1 > 20.6 µM
Nc1nnc(Cc2ccc(Cl)c(Cl)c2)s1 > 20.6 µM
CC(=NC1CCCC1)c1c(C)[nH]n(-c2nc3ccccc3s2)c1=O > 20.6 µM
O=C(Nc1ccc2c(c1)OCCO2)c1ccc(Br)o1 > 20.6 µM
CN=c1sc2ccccc2n1CC(O)COCc1ccco1 (centres undefined) > 20.6 µM
CCn1cc(C(=O)NCc2ccco2)c(=O)c2cc(F)c(N3CCN(C(=O)c4ccco4)CC3)cc21 > 20.6 µM
C=CCOc1nc2c(c(=O)n(Cc3ccc(Cl)c(Cl)c3)c(=O)n2C)n1C > 20.6 µM
CCCSC1=C(C#N)C(c2ccc(OC)cc2)C2=C(CC(C)(C)CC2=O)N1 (centres undefined) > 20.6 µM
CCOC(=O)c1ccc(-n2c(=O)[nH]c3ccccc3c2=O)cc1 > 20.6 µM
COc1ccc(C(=O)c2oc3nc(C)cc(C)c3c2N)cc1 > 20.6 µM
